Hits are enriched below; roughly 28% of the tested compounds scored in any of these assays.
CYP2C19 inhib: blockers of cytochrome P450 2C19 activity – biochemical, luminescence, ADME assay, primary screen. P33261. CYP2C19 Supersomes, luciferin-H EGE luminescence, 30 min. inhibition, % at 5 µM. hit rate 21% among 96,000. AID 778, 2007;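 active means CYP2C19 inhibition above a set limit at 5 µM in the primary screen, cut at about 50% in these data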
Target sequence (P33261 whole entry, looked up): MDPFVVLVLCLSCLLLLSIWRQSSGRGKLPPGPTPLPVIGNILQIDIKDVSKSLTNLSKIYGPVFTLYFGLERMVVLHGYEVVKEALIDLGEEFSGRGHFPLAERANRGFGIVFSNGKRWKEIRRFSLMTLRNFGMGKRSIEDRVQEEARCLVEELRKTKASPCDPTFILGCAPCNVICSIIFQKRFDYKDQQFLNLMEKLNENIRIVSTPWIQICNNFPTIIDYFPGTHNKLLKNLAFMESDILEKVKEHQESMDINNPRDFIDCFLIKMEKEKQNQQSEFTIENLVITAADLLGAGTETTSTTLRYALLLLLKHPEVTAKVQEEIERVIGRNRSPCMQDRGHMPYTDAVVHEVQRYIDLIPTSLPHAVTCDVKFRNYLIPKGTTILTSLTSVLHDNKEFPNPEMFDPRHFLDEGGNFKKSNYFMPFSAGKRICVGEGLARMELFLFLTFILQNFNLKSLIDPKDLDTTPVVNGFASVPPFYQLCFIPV
PLK1 inh: human PLK1 kinase inhibitors, primary screen, biochemical, TR-FRET | Serine/threonine-protein kinase PLK1 (Homo sapiens), P53350 | recombinant PLK1 kinase, TR-FRET peptide phosphorylation | inhibition, % at 10 µM | hit rate 0.53% among 97,000 | AID 619, 2007;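 active means inhibition of 50% or more in the single-concentration screen; inactive means inhibition below 50%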
Plk1 PBD FP: Plk1 polo box domain binding inhibitors, primary screen, biochemical, fluorescence polarization; Plk1 PBD phosphopeptide binding; inhibition, %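 (tested at about 20 µM)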; hit rate 0.13% among 97,000; AID 693, 2007; in the data active means inhibition above about 34%, passing the limit was not always enough
CYP2C9 act: human CYP2C9 activators, primary screen, biochemical, luminescence. Cytochrome P450 2C9 (Homo sapiens), P11712. recombinant CYP2C9, luciferin-H conversion; hits give high values; factor 1 = untreated enzyme, 0 = blocked. activation factor at 5 µM. hit rate 1.4% among 96,000. AID 1024, 2008;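 active means activation factor of 2 or more for CYP2C9 at a 5 µM dose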
CYP2C19 act: human CYP2C19 activators, primary screen, biochemical, luminescence. Cytochrome P450 2C19 (Homo sapiens), P33261. recombinant CYP2C19, luciferin-H EGE luminescence; hits give high values; 0 = fully inhibited enzyme, 1 = untreated enzyme. activation factor at 5 µM. 96,000 tested, under 10 active. AID 1025, 2008;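 active means activation factor of at least 2 at 5 µM in the primary screen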
CYP2C9 inhib: blockers of cytochrome P450 2C9 activity – biochemical, luminescence, ADME assay, primary screen. inhibition, % at 5 µM. hit rate 20% among 96,000. CYP2C9 Supersomes, luciferin-H conversion. P11712. AID 777, 2007;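 active means blocking of liver enzyme CYP2C9 beyond about 50% at 5 µM, limit read from the data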
A number is an active result; 0 = inactive; - = no result shown.

SMILES | CYP2C19 inhib | PLK1 inh | Plk1 PBD FP | CYP2C9 act | CYP2C19 act | CYP2C9 inhib
Cc1cccc(NC(=O)CCN2C(=O)C3C4C=CC(C4)C3C2=O)c1 (configuration not stated) | 85 | 0 | 0 | 0 | 0 | 0
Cc1ccnc(NC(=S)NC(=O)/C=C/c2ccco2)c1 | 0 | 0 | 0 | 0 | 0 | 53
OCc1ccccc1OCCOc1ccc(Cl)c2cccnc12 | 0 | 0 | 0 | 2.1 | 0 | 0
COc1ccc(S(=O)(=O)N2CC3CCCN3c3cc(C(F)(F)F)ccc32)cc1 (configuration not stated) | 92 | 0 | 0 | 0 | 0 | 0
CCOC(=O)N1CCN(C(=O)CCc2ccc(S(=O)(=O)NCCc3ccccc3)cc2)CC1 | 82 | 0 | 0 | 0 | 0 | 78
c1ccc(Nc2nc3ccccc3o2)cc1 | 0 | 0 | 0 | 0 | 0 | 0
O=C(Nc1ccccc1)c1ccc(NCc2cccnc2)c(S(=O)(=O)N2CCOCC2)c1 | 54 | 0 | 0 | 0 | 0 | 56
COc1ccc(CNC(=O)c2cc(-c3ccc(OC)c(OC)c3)on2)cc1 | 0 | 0 | 0 | 0 | 0 | 0
Cc1ccc(C2NNC(=O)C2NC(=O)c2ccccc2)cc1 (configuration not stated) | 60 | 0 | 0 | 0 | 0 | 0
C=CCC(C)(NCc1ccccc1)c1ccco1 (configuration not stated) | 0 | 0 | 0 | 0 | 0 | 0
Cc1nccn1-c1ncnc2sc3c(c12)CCCC3 | 0 | 0 | 0 | 0 | 0 | 0
Cc1nc(-c2ccccc2)sc1C(=O)CSc1ccc(Br)cc1 | 0 | 0 | 0 | 0 | 0 | 85.1
O=C(c1cc(-c2ccc(O)cc2)on1)N1CCc2ccccc2C1 | 82 | 0 | 0 | 0 | 0 | 0
CCOC(=O)c1ccc(NS(=O)(=O)c2ccc3c(c2)oc(=O)n3C)cc1 | - | 0 | 0 | - | - | -
C=CCN1C(=O)C2(C(C#N)=C(N)Oc3n[nH]c(CCC)c32)c2ccccc21 (configuration not stated) | 0 | 0 | 0 | 0 | 0 | 0
Fc1ccc(-c2csc3ncnc(Nc4ccc(N5CCOCC5)cc4)c23)cc1 | 0 | 0 | 0 | 0 | 0 | 0
CCOC(=O)Cc1nnc(NC(=O)CC)s1 | 0 | 0 | 0 | 0 | 0 | 0
CC(=O)Nc1cc2c(cc1C(C)=O)OCCO2 | 0 | 0 | 0 | 0 | 0 | 0
CCOC(=O)N1CCC(Nc2c(OCC)c(=O)c2=O)CC1 | 0 | 69 | 0 | 0 | 0 | 0
Brc1[nH]nc2ccccc12 | 0 | 0 | 0 | 0 | 0 | 0
COC(=O)c1cccc(NC(=O)C23CC4CC(C2)CC(n2cncn2)(C4)C3)c1 | - | 0 | 0 | - | - | -
CCC(COC(=O)Nc1cccc(C)c1C)NC(=O)OCC(C)C (configuration not stated) | 95.8 | 0 | 0 | 0 | 0 | 0
CC(C)(C)C(=O)/C=C(\N)c1ccccn1 | 0 | 0 | 0 | 0 | 0 | 0
Fc1cccc(-c2cc3nc4c(c(N5CCC6(CC5)OCCO6)n3n2)CCCC4)c1 | 0 | - | - | 0 | 0 | 74
Cc1ccc(C(=O)COC(=O)c2cnccn2)cc1 | 0 | 0 | 0 | 0 | 0 | 0
SMILES | CYP2C19 inhib | PLK1 inh | Plk1 PBD FP | CYP2C9 act | CYP2C19 act | CYP2C9 inhib
CC(C)n1c(C(=O)OCC(=O)NCc2ccc3c(c2)OCO3)cc2sccc21 | 0 | 0 | 0 | 0 | 0 | 86
CCn1c(SCC(=O)N2CCc3ccccc32)nc2c(c1=O)SC(C)C2 (configuration not stated) | 0 | - | - | 0 | 0 | 92.8
Cc1oc(-c2ccccc2)nc1Cn1cccc1C1=NC(c2ccccc2)CO1 (configuration not stated) | 84.2 | 0 | 0 | 0 | 0 | 82.0
C/C(Cn1nc([N+](=O)[O-])cc1C)=N\NC(=O)c1cccc(Br)c1 | 59 | 0 | 0 | 0 | 0 | 0
COc1ccc(OC)c(C2C(C#N)=C(N)Oc3cc(N)ccc32)c1 (configuration not stated) | 94 | - | - | 0 | 0 | 92
O=C(NNc1nc2ccccc2nc1C(F)(F)F)c1ccccc1 | 0 | 0 | 0 | 0 | 0 | 0
O=C(Cc1ccc(Br)cc1)N1CCCCCC1 | 53 | 0 | 0 | 0 | 0 | 0
CCOc1c2ccc(C(=O)NCC34CC5CC(CC(C5)C3)C4)cc2nn1CC | 0 | 0 | 0 | 0 | 0 | 0
